# Measured values as given in PubChem BioAssay (EPA / NIEHS).
# The source made the active and inactive calls. How the source made its calls: active means hit-call score of the fitted dose curve at least 0.9, where 1 is the maximum; inactive means score below 0.9.
# Columns and labels:
# [1] = APR_HepG2_CellLoss_1hr: Apredica 1-hour HepG2 Assay for Cell Loss (AID 2282668); conditions: high-content imaging;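 further: curves fitted both ways against DMSO so gain or loss of cells counts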
# Procedure, shortened: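 HepG2 cells were treated for 1 h with compound at 0.39–200 uM, in duplicate, in 0.5% DMSO. After formaldehyde fixation, Hoechst 33342-stained nuclei were imaged on an ArrayScan to count cells. Data were fitted bidirectionally versus DMSO.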
# [2] = APR_HepG2_MicrotubuleCSK_1hr: Apredica 1-hour HepG2 Assay for Microtubule CSK Stabilty (AID 2282669); conditions: HepG2 microtubule cytoskeleton imaging, actives raise or lower the signal
# Procedure, shortened: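 HepG2 cells exposed 1 h to 0.39–200 uM compound (0.5% DMSO, duplicates), then formaldehyde-fixed, permeabilized and immunostained for alpha-tubulin with Hoechst nuclei. Imaged by ArrayScan high-content analysis; bidirectional fit versus DMSO.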
# [3] = APR_HepG2_NuclearSize_1hr: Apredica 1-hour HepG2 Assay for Nuclear Size (AID 2282670); conditions: high-content imaging, actives raise or lower the signal
# Procedure, shortened: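 HepG2 cells dosed 1 hr with 0.39–200 uM compound (0.5% DMSO), formaldehyde-fixed, Hoechst 33342-stained and imaged at 20x; nuclear diameter from nuclear stain, fitted bidirectionally against DMSO.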
# [4] = APR_HepG2_P-H2AX_1hr: Apredica 1-hour HepG2 Assay for H2AX Phosphorylation (AID 2282673); conditions: high-content imaging, actives raise or lower the signal
# Procedure, shortened: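 HepG2 dosed 1 hr at 0.39-200 uM (0.5% DMSO final), duplicate. Fixed in 3.7% formaldehyde, Triton permeabilized, immunostained for phospho-histone H2A.x (1:200) with Hoechst 33342; ArrayScan 20x imaging, bidirectional fit vs DMSO.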
# [5] = APR_HepG2_MitoMass_1hr: Apredica 1-hour HepG2 Assay for Mitochondrial Mass (AID 2282674); conditions: high-content imaging, actives raise or lower the signal
# Procedure, shortened: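 HepG2 cells dosed 1 hr with 0.39-200 uM compound (0.5% DMSO), duplicate wells. Mitochondria stained with 250 nM MitoTracker Red CMXRos for 30 min before formaldehyde fixation, imaged at 20x by ArrayScan; bidirectional fit versus DMSO.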
# [6] = APR_HepG2_CellCycleArrest_24hr: Apredica 24-hour HepG2 Assay for Cell Cycle Arrest (AID 2282905); conditions: imaging, actives raise or lower the signal;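 further: cell cycle arrest scored as ratio of 2N to 4N nuclear DNA content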
# Procedure, shortened: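 HepG2 cells were exposed to compounds at 0.39–200 uM (ten concentrations, duplicate) in 0.5% v/v DMSO for 24 hr. After formaldehyde fixation and Triton permeabilization, Hoechst 33342-stained nuclei were imaged at 20x; DNA content was quantified, with bidirectional fitting against DMSO.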
# [7] = APR_HepG2_StressKinase_1hr: Apredica 1-hour HepG2 Assay for Stress Kinase (AID 2282906); conditions: HepG2 stress kinase (phospho-c-Jun) imaging, actives raise or lower the signal
# Procedure, shortened: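 HepG2 cells dosed 0.39-200 uM (0.5% DMSO) for 1 h, then formaldehyde-fixed. Stress kinase read by phospho-c-Jun immunofluorescence using high-content imaging; bidirectional fit vs DMSO.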
# [8] = APR_HepG2_NuclearSize_24hr: Apredica 24-hour HepG2 Assay for Nuclear Size (AID 2282907); conditions: high-content imaging, actives raise or lower the signal
# Procedure, shortened: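 HepG2 human liver cells were exposed for 24 hr to compounds at 0.39–200 uM (ten concentrations, duplicate) in 0.5% v/v DMSO. They were then formaldehyde-fixed, Triton-permeabilized and Hoechst 33342-stained, and nuclear diameter was imaged at 20x. Bidirectional fits were made against DMSO.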
# [9] = APR_HepG2_CellLoss_24hr: Apredica 24-hour HepG2 Assay for Cell Loss (AID 2282908); conditions: high-content imaging;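 on AC50: fit in both directions so a hit may be cell loss or gain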
# Procedure, shortened: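 Compounds were tested at 0.39–200 uM in duplicate with 0.5% v/v DMSO final. Cells were then fixed in 3.7% formaldehyde, Hoechst 33342 nuclei were imaged at 20x by HCS, and cell number was fitted bidirectionally against DMSO.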
# [10] = APR_HepG2_MicrotubuleCSK_24hr: Apredica 24-hour HepG2 Assay for Microtubule CSK Stabilty (AID 2282909); conditions: HepG2 microtubule cytoskeleton imaging, actives raise or lower the signal
# Procedure, shortened: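 HepG2 cells exposed 24 h to compounds at 0.39–200 uM (duplicate, 0.5% v/v DMSO final), then fixed, permeabilized and immunostained for alpha-tubulin with Hoechst 33342. Cytoskeleton imaged at 20x; bidirectional fit versus DMSO baseline.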
# [11] = APR_HepG2_MitoticArrest_24hr: Apredica 24-hour HepG2 Assay for Mitotic Arrest (AID 2282910); conditions: high-content imaging, actives raise or lower the signal
# Procedure, shortened: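 HepG2 human liver cells were exposed to compounds at 0.39–200 uM (10 concentrations, duplicate) in 0.5% v/v DMSO for 24 hr, then fixed and immunostained for phospho-histone H3 with Hoechst 33342. Mitotic arrest came from HCS fluorescent imaging, fitted bidirectionally against DMSO.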
# [12] = APR_HepG2_MitoMembPot_24hr: Apredica 24-hour HepG2 Assay for Mitochondrial Membrane Potential (AID 2282911); conditions: imaging, actives raise or lower the signal
# Procedure, shortened: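 Mitochondrial dye uptake (MitoTracker Red CMXRos, 250 nM, 30 min pre-fixation) in HepG2 after 24 hr compound exposure, 0.39–200 uM; ArrayScan images at 20x, activity fitted in both directions relative to DMSO.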
# [13] = APR_HepG2_MitoMass_24hr: Apredica 24-hour HepG2 Assay for Mitochondrial Mass (AID 2282912); conditions: high-content imaging, actives raise or lower the signal
# Procedure, shortened: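 Human HepG2 liver cells were exposed for 24 hr to compounds at 0.39–200 uM (duplicates, 0.5% v/v DMSO final). They were stained live with 250 nM MitoTracker Red CMXRos for 30 min, fixed in 3.7% formaldehyde, and imaged by HCS fluorescence; signals were fitted bidirectionally against DMSO.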
# [14] = APR_HepG2_p53Act_24hr: Apredica 24-hour HepG2 Assay for p53 Activation (AID 2282913); conditions: high-content imaging, actives raise or lower the signal;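 further: p53 protein immunofluorescence averaged per cell in HepG2 with Hoechst nuclei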
# Procedure, shortened: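 Following 24 hr dosing of HepG2 at 0.39–200 uM, the cells undergo formaldehyde fixation, Triton permeabilization and multiplexed antibody labeling that includes p53 (Cy5). Signal from the imaging is referenced to DMSO solvent controls.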
# [15] = APR_HepG2_CellCycleArrest_72hr: Apredica 72-hour HepG2 Assay for Cell Cycle Arrest (AID 2282914); conditions: high-content imaging, actives raise or lower the signal
# Procedure, shortened: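 Using multiplexed high-content imaging, HepG2 nuclei stained with Hoechst 33342 (2 ug/mL) were analysed for DNA content after fixation and permeabilization. Treatment lasted 72 hr across 0.39–200 uM in duplicate with final DMSO 0.5% v/v; DMSO served as negative control.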
# [16] = APR_HepG2_CellLoss_72hr: Apredica 72-hour HepG2 Assay for Cell Loss (AID 2282915); conditions: high-content imaging
# Procedure, shortened: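 HepG2 cells were exposed for 72 hr to compounds at 0.39–200 uM (ten concentrations, duplicate) in 0.5% v/v final DMSO. Nuclei were stained with Hoechst 33342 after 3.7% formaldehyde fixation, imaged at 20x, and counted; fits bidirectional versus DMSO.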
# [17] = APR_HepG2_MitoticArrest_1hr: Apredica 1-hour HepG2 Assay for Mitotic Arrest (AID 2282672); conditions: high-content imaging, actives raise or lower the signal
# Procedure, shortened: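 HepG2 cells exposed 1 hr to compounds at 0.39–200 uM (0.5% v/v DMSO final), then fixed in 3.7% formaldehyde and immunostained for phospho-histone H3 with Hoechst 33342. Mitotic arrest scored by automated fluorescence imaging, fitted bidirectionally versus DMSO.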
# [18] = APR_HepG2_p53Act_1hr: Apredica 1-hour HepG2 Assay for p53 Activation (AID 2282671); conditions: high-content imaging, actives raise or lower the signal
# Procedure, shortened: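 HepG2 cells treated 1 h with compound at 0.39–200 uM (10 concentrations, duplicate) in 0.5% DMSO. Formaldehyde-fixed, permeabilised cells immunostained for p53 with Hoechst 33342; high-content imaging, bidirectional fit versus DMSO.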
# [19] = APR_HepG2_MitoMembPot_1hr: Apredica 1-hour HepG2 Assay for Mitochondrial Membrane Potential (AID 2282675); conditions: imaging, actives raise or lower the signal
# Procedure, shortened: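 HepG2 cells dosed 1 hour with 0.39–200 uM compound in duplicate, 0.5% DMSO final. MitoTracker Red CMXRos (250 nM, 30 min) loaded before formaldehyde fixation; fluorescence quantified by high-content imaging, bidirectional fitting versus DMSO.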
compound,measurement,setting,value
CCCOc1nn(C(=O)NS(=O)(=O)c2ccccc2C(=O)OC)c(=O)n1C,outcome,[1],inactive
same,outcome,[2],inactive
same,outcome,[3],inactive
same,outcome,[4],inactive
same,outcome,[5],inactive
same,outcome,[6],inactive
same,outcome,[7],inactive
same,outcome,[8],inactive
same,outcome,[9],inactive
same,outcome,[10],inactive
same,outcome,[11],inactive
same,outcome,[12],inactive
same,outcome,[13],inactive
same,outcome,[14],inactive
same,outcome,[15],inactive
same,outcome,[16],inactive
COP(=O)(OC)OC(Br)C(Cl)(Cl)Br (configuration not stated),outcome,[1],inactive
same,outcome,[2],inactive
same,outcome,[3],inactive
same,outcome,[17],inactive
same,outcome,[5],inactive
same,outcome,[6],inactive
same,outcome,[7],inactive
same,outcome,[8],inactive
same,AC50,[9],45 µM (active)
same,AC50,[10],34.1 µM (active)
same,AC50,[11],34.2 µM (active)
same,outcome,[12],inactive
same,outcome,[13],inactive
same,outcome,[15],inactive
same,AC50,[16],29.7 µM (active)
CC[C@H](C)[C@H]1O[C@]2(C=C[C@@H]1C)C[C@@H]1C[C@@H](C/C=C(\C)[C@@H](O[C@H]3C[C@H](OC)[C@@H](O[C@H]4C[C@H](OC)[C@@H](NC)[C@H](C)O4)[C@H](C)O3)[C@@H](C)/C=C/C=C3\CO[C@@H]4[C@H](O)C(C)=C[C@@H](C(=O)O1)[C@]34O)O2,AC50,[1],16.5 µM (active)
same,outcome,[2],inactive
same,outcome,[3],inactive
same,AC50,[18],26.8 µM (active)
same,outcome,[17],inactive
same,outcome,[5],inactive
same,outcome,[19],inactive
same,outcome,[6],inactive
same,AC50,[7],17.6 µM (active)
same,outcome,[8],inactive
same,AC50,[9],2.55 µM (active)
same,AC50,[11],12.7 µM (active)
same,outcome,[12],inactive
same,AC50,[13],8.64 µM (active)
same,outcome,[14],inactive
same,outcome,[15],inactive
same,outcome,[16],inactive
FC(F)C(F)(F)OCC(Cn1cncn1)c1ccc(Cl)cc1Cl (configuration not stated),outcome,[1],inactive
same,outcome,[2],inactive
same,outcome,[3],inactive
same,outcome,[4],inactive
same,outcome,[5],inactive
same,outcome,[19],inactive
same,outcome,[6],inactive
same,outcome,[7],inactive
same,outcome,[8],inactive
same,AC50,[9],48.7 µM (active)
same,AC50,[10],103 µM (active)
same,outcome,[11],inactive
same,outcome,[13],inactive
same,outcome,[14],inactive
same,AC50,[15],75.8 µM (active)
same,AC50,[16],99.9 µM (active)
CCC(=O)Nc1ccc(Cl)c(Cl)c1,outcome,[1],inactive
same,outcome,[2],inactive
same,outcome,[3],inactive
same,outcome,[18],inactive
same,outcome,[4],inactive
same,outcome,[5],inactive
same,outcome,[19],inactive
same,AC50,[6],79.3 µM (active)
same,outcome,[7],inactive
same,outcome,[8],inactive
same,outcome,[9],inactive
same,outcome,[11],inactive
same,outcome,[12],inactive
same,outcome,[13],inactive
same,outcome,[14],inactive
same,outcome,[15],inactive
same,outcome,[16],inactive
O=C(O)c1cc(Oc2ccc(C(F)(F)F)cc2Cl)ccc1[N+](=O)[O-],outcome,[1],inactive
same,outcome,[2],inactive
same,outcome,[3],inactive
same,outcome,[17],inactive
same,outcome,[4],inactive
same,outcome,[5],inactive
same,outcome,[19],inactive
same,outcome,[6],inactive
same,outcome,[7],inactive
same,outcome,[8],inactive
same,outcome,[9],inactive
same,outcome,[10],inactive
same,outcome,[11],inactive
same,outcome,[13],inactive
same,outcome,[15],inactive
same,outcome,[16],inactive
CN1COCN(Cc2cnc(Cl)s2)C1=N[N+](=O)[O-],outcome,[1],inactive
same,outcome,[2],inactive
same,outcome,[3],inactive
same,outcome,[18],inactive
same,outcome,[5],inactive
same,outcome,[6],inactive
same,outcome,[7],inactive
same,outcome,[8],inactive
same,outcome,[9],inactive
same,outcome,[11],inactive
same,outcome,[13],inactive
same,outcome,[14],inactive
same,outcome,[15],inactive
same,outcome,[16],inactive
Cc1ccn2nc(S(=O)(=O)Nc3c(F)cccc3F)nc2n1,outcome,[1],inactive
same,outcome,[2],inactive
same,outcome,[3],inactive
same,outcome,[17],inactive
same,outcome,[4],inactive
same,outcome,[5],inactive
same,outcome,[19],inactive
same,outcome,[6],inactive
same,outcome,[7],inactive
same,outcome,[8],inactive
same,outcome,[9],inactive
same,outcome,[10],inactive
same,outcome,[11],inactive
same,outcome,[13],inactive
same,outcome,[15],inactive
same,outcome,[16],inactive
